HIF act = HIF pathway transcriptional activation. U2OS HRE-luciferase reporter, luminescence; normalized: DMSO 0%, desferrioxamine 100%. actives 0.32% (n = 300,000). activation, % at 7.5 µM (by protocol). AID 1910;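 active = mean activation of at least 10% of the iron chelator positive control signal, with at least half of replicates also reaching 10%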
ALR H2O2 inh = human ALR oxidase inhibition via reduced H2O2; P55789; purified ALR, DTT oxidation, H2O2 HRP-luminol luminescence; inhibition, % (test concentration not listed); actives 3.8% (n = 290,000);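 active = mean replicate inhibition above about 79%, with every replicate also reaching it, limit read from the data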
Target sequence (P55789 whole entry, looked up): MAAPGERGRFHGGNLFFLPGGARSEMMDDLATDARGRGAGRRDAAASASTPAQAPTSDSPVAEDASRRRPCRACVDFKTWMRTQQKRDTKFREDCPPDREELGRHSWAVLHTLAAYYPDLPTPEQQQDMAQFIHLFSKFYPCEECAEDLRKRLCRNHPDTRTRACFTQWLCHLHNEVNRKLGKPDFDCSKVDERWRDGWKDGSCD
AI-2 QS mod = Vibrio harveyi AI-2 quorum sensing modulation | actives 0.4% (n = 300,000) | Vibrio harveyi JMH597 AI-2 luminescence/OD600 ratio, 9 h; active compounds read low; strain lacks LuxN and CqsS sensors; 0 = neutral-control median | activity change, % at 7.5 µM; in the data active = activity change below about -75%, passing the limit was not always enough;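 note: luminescence divided by OD600 gain over 9 h not by final OD600 alone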
SUMO Mot1 rescue = SUMOylation pathway inhibition by Mot1-301 growth rescue | S. cerevisiae Mot1-301 growth rescue, ATP luminescence, 38.5C; percent above DMSO median, 100 means doubled | growth rescue, % at 18.8 µM | actives 1% (n = 320,000);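 active = every valid replicate shows activation above 250% relative to neutral control wells; inactive = the rest, any valid replicate at or below 250%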;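 note: OY570 slx delta 5 strain wells were the positive control but not used for scaling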
An asterisk follows results filed as active; u = inconclusive; x = no result given; + = active, no number. Compounds with a hit are over-represented: about 4.8% of the library has one in this group of screens.

SMILES | HIF act | ALR H2O2 inh | AI-2 QS mod | SUMO Mot1 rescue
CCN(CC)c1ccc(C=Nc2cccc(S(=O)(=O)N3CCOCC3)c2)c(O)c1 | x | x | x | 85
Cc1ccc(CNc2ccc(N3CCOCC3)cc2)s1 | 2 | x | 21 | -34
CC/C(C)=N/Nc1cccc([N+](=O)[O-])c1 | 0 | 53 | 28 | 275*
Cc1cc(OC(C)C(=O)N2CCN(c3ccc(F)cc3)CC2)c2c(C)cc(=O)oc2c1 (stereo unspecified) | 0 | -2 | 11 | -2
O=C(O)c1cc(O)ccc1-c1ccc(O)cc1 | 0 | 98* | 26 | 5
CC(NC(=O)C(=O)N1CCCCC1)C(c1cccs1)N1CCN(Cc2ccccc2)CC1 (stereo unspecified) | 0 | 1 | 11 | 27
O=C(CN1CCCCC1)N1CCCc2ccccc21 | 90* | -2 | 9 | 0
CCOC(=O)CSc1nc2sc3c(c2c(=O)n1C1CCCCC1)CCN(C)C3 | 0 | 100* | 0 | -11
CC1Cc2nc(SCC(=O)N3CCOCC3)n(-c3ccccc3)c(=O)c2S1 (stereo unspecified) | 0 | 99* | 25 | -1
COc1ccc(-n2nnnc2S(=O)(=O)CC(=O)N2CCCCC2)cc1 | x | 98* | x | 486*
COc1ccc2c(c1)cc(C(=O)N[C@H](C(=O)N1CCC(C(=O)O)CC1)C(C)C)n2C | -1 | -5 | -6 | 12
COC(=O)Nc1ccc2c(c1)ncn2C1CCCCC1 | 1 | -5 | 7 | -10
CCOC(=O)/C=C1\SCC(=O)N1CC(=O)Nc1cc(S(=O)(=O)N(C)C)ccc1C | x | -6 | x | 11
Cc1ccc(SCC(=O)NCCN2C(=O)CSC2=O)c(C)c1 | 1 | -18 | 20 | 0
CCn1c(-c2ccc(N)cc2)nc2ccccc21 | x | 92* | 19 | 362
CSc1ccccc1NC(=O)CN(Cc1ccccc1)S(C)(=O)=O | 0 | x | 13 | 287*
CCC(Sc1nc(C)cc(=O)[nH]1)C(=O)Nc1nc(-c2ccccc2)cs1 (stereo unspecified) | 0 | 48 | 0 | 29
O=C(c1cccc2ccccc12)C1CCCN(C(=O)CCN2CCCO2)C1 (stereo unspecified) | 0 | -50 | 7 | 61
CC(NS(C)(=O)=O)C(c1cccs1)N1CCN(c2ccccc2F)CC1 (stereo unspecified) | 0 | x | 9 | 113
CCOCCCNC(=S)Nc1ccc2nc(N3CCOCC3)cc(C)c2c1 | -34 | 99* | 1 | 66
COc1ccc(C(=O)C2CCCN(S(=O)(=O)c3ccc(C(C)=O)cc3)C2)c(C)c1 (stereo unspecified) | 0 | -7 | 17 | 43
COc1ccccc1NS(=O)(=O)c1ccc(C)c(C(=O)N2CCN(c3ccc(O)cc3)CC2)c1 | x | 99* | x | 0
COCCNC(=S)N1CCN(Cc2ccc3c(c2)OCO3)CC1 | 0 | -15 | 8 | 1
Cc1cc(N(C)Cc2ccccc2)nc(-c2ccccc2)n1 | 0 | x | 13 | -27
Cc1cc(-c2n[nH]c(=S)n2/N=C/c2cccc([N+](=O)[O-])c2)n[nH]1 | 0 | 97* | 14 | 5
SMILES | HIF act | ALR H2O2 inh | AI-2 QS mod | SUMO Mot1 rescue
O=C(NCc1ccncc1)C(=O)NCC(c1ccco1)N1CCN(c2ccccc2)CC1 (stereo unspecified) | 0 | 99* | 0 | 30
C=CCn1c(SCC(=O)c2ccc(O)c(O)c2)nnc1-c1cccc(OC)c1 | x | 99* | x | -14
CCCCCN(C(=O)CCC(=O)OCC(=O)c1ccc(C(C)CC)cc1)c1c(N)n(CCCC)c(=O)[nH]c1=O (stereo unspecified) | u | -2 | 8 | 11
COc1ccc(CNC(=O)c2cc3cccc(O)c3oc2=N)cc1 | 0 | -18 | 9 | 8
COc1ccc(-c2cc(C(F)(F)F)nc(S(=O)(=O)CCCC(=O)Nc3cc(C)on3)n2)cc1OC | 12* | x | 44 | x
Clc1ccc(CSc2nnc(-c3cccnc3)n2Cc2ccco2)c(Cl)c1 | 0 | 97* | 15 | 221
O=C(O)c1cccc2c1C(=O)c1ccc(-c3ccc(Cl)c(C(F)(F)F)c3)cc1S2(=O)=O | x | 60 | x | -13
COc1ccccc1C(=O)OCc1c(-c2ccccc2)ncc2ccccc12 | x | x | x | 61
Nc1nc2nc[nH]c2c(=O)[nH]1 | 0 | -19 | 31 | 220
CN(Cc1ccccc1)C(=O)c1ccc(NC(=O)Cc2cccc(NC(=O)C3CCN(C(=O)C4CCCC4)CC3)c2)cc1 | x | -1 | x | -16
COc1ccccc1NC(=O)CSc1nc(O)cc(=O)n1C | 0 | 99* | 31 | 3
Cc1ccc(/C=N/NC(=O)c2nnn(-c3nonc3N)c2-c2ccc3c(c2)OCO3)s1 | 0 | -3 | 8 | -7
COCCn1c(SCC(=O)Nc2ccc(C(N)=O)cc2)nc2c([nH]c3ccccc32)c1=O | 0 | 99* | 13 | 15
COCC(=O)Nc1nc2ccccc2s1 | 2 | 1 | 29 | x
C=CCn1c(SCc2ccc(C(=O)O)cc2)nc2sc(C)c(C)c2c1=O | 0 | 99* | 27 | -8
O=C(NCCc1ccc(Cl)cc1)C1CCCO1 (stereo unspecified) | 2 | -19 | 7 | -3
O=C(O)C1C2CCC(O2)C1C(=O)Nc1ccc(F)c(Cl)c1 (stereo unspecified) | -3 | -8 | 9 | 13
CCOc1ccccc1CN1CCNC(=O)C1CC(=O)N(C)C1CCOCC1 (stereo unspecified) | 0 | -26 | 18 | 2
O=C(O)CCCN1C(=O)/C(=C\C(Cl)=C\c2ccccc2)SC1=S | -3 | 98* | 84 | 8
CCOC(=O)c1sc(=S)n(C)c1N | 0 | 99* | 13 | -17
Brc1ccc2nc(-c3cccs3)c(NCC3CCCO3)n2c1 (stereo unspecified) | 3 | 98* | 30 | -13
O=S(=O)(c1ccc(Br)c2ccccc12)N1CCCC1 | -29 | x | 24 | 11
O=C(CC(C(=O)O)c1cccc(Br)c1)c1ccc(Cl)cc1 (stereo unspecified) | -1 | -1 | 28 | 22
CC(NS(C)(=O)=O)C(c1cccs1)N1CCN(c2ccccc2)CC1 (stereo unspecified) | -1 | 99* | 17 | 563
COc1ccc(N2CCN(CCCNC(=O)CCC(=O)N3CCOc4ccc(Cl)cc43)CC2)cc1 | 1 | 99* | 34 | -4
COc1cc(-c2nc3cccc(C)n3c2NCC2CCCO2)ccc1O (stereo unspecified) | 1 | 99* | 13 | -17
CC1(C)CC(=O)N(CC(=O)NCc2ccccc2)c2ccccc2S1(=O)=O | 0 | x | 28 | 198
Nn1c(SCc2cn3cc(Cl)ccc3n2)nnc1-c1ccncc1 | 0 | 98* | 7 | x
O=C(Nc1ccc(O)cc1)/C(=C\c1cccs1)NC(=O)c1ccccc1 | 0 | 100* | 8 | 353
